A structure can be active in one record and inactive in another. Calls of active or inactive are those of the source. How the source made its calls: active means hit-call score of the fitted dose curve at least 0.9, where 1 is the maximum; inactive means score below 0.9.
Key:
[1] = read-out: Vascular endothelial growth factor receptor 2 (Homo sapiens) (UniProt P35968); experiment: BSK_4H_VEGFRII: BioMAP Diversity Plus: 4H Assay for Vascular endothelial growth factor receptor 2 (VEGFR2) Biomarker Activity (AID 2283031); details: primary human endothelial cells (HUVEC); actives raise or lower the signal;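 on AC50: cell-surface VEGFR2 protein level quantified by ELISA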
In short: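 Primary human umbilical vein endothelial cells (4H system), 24 h exposure; cell-surface VEGFR2 measured by ELISA. Bidirectional fitting versus DMSO; cytotoxicity checked in parallel by SRB total-protein staining.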

[2] = read-out: Vascular cell adhesion molecule 1 (VCAM1), VCAM1 (gene 7412); experiment: BSK_4H_VCAM1: BioMAP Diversity Plus: 4H Assay for Vascular cell adhesion molecule 1 (VCAM1) Biomarker Activity (AID 2283033); details: primary human endothelial cells (HUVEC); actives raise or lower the signal;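 on outcome: cell-surface VCAM-1 protein measured by ELISA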
In short: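 Chemicals are added to primary human umbilical vein endothelial cells. After 24 h, VCAM-1 levels are measured by ELISA. Values come from bidirectional fitting referenced to DMSO.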

[3] = read-out: Interferon-gamma inducible Protein 10 (IP10), CXCL10 (gene 3627); experiment: BSK_BE3C_IP10: BioMAP Diversity Plus: BE3C Assay for Interferon-gamma inducible Protein 10 (IP10) Biomarker Activity (AID 2283034); details: primary human bronchial epithelial cells; actives raise or lower the signal
In short: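 IP-10 quantified by ELISA serves as the endpoint. Cells: primary human bronchial epithelium, read 24 h after compound addition. Activity is derived by bidirectional fitting with DMSO as negative control.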

[4] = read-out: Monokine induced gamma interferon (MIG), CXCL9 (gene 4283); experiment: BSK_BE3C_MIG: BioMAP Diversity Plus: BE3C Assay for Monokine induced gamma interferon (MIG) Biomarker Activity (AID 2283035); details: primary human bronchial epithelial cells; actives raise or lower the signal;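 on outcome: MIG protein measured by ELISA in BE3C cultures after 24 h of dosing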
In short: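 hu bronchial epithelial 1° cells, 24 h cpd; MIG by ELISA; bidirectional fit, DMSO = baseline.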

[5] = read-out: Plasminogen activator inhibitor-1 (PAI1), SERPINE1 (gene 5054); experiment: BSK_BE3C_PAI1: BioMAP Diversity Plus: BE3C Assay for Plasminogen activator inhibitor-1 (PAI1) Biomarker Activity (AID 2283037); details: primary human bronchial epithelial cells; actives raise or lower the signal
In short: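 Values derive from bidirectional fitting against DMSO baseline of PAI-1 levels, measured by ELISA in human bronchial epithelial cells 24 h after compound addition.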

[6] = read-out: urokinase plasminogen activator (uPA), PLAU (gene 5328); experiment: BSK_BE3C_uPA: BioMAP Diversity Plus: BE3C Assay for urokinase plasminogen activator (uPA) Biomarker Activity (AID 2283038); details: primary human bronchial epithelial cells; actives raise or lower the signal;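 on outcome: uPA protein level quantified by ELISA in cell cultures; uPA read one day after compound addition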
In short: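 Primary human bronchial epithelial cells, uPA measured by ELISA 24 h after dosing. Bidirectional change relative to DMSO; cytotoxicity checked in parallel cultures by sulforhodamine B total-protein staining.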

[7] = read-out: Urokinase-type plasminogen activator receptor (uPAR), PLAUR (gene 5329); experiment: BSK_BE3C_uPAR: BioMAP Diversity Plus: BE3C Assay for Urokinase-type plasminogen activator receptor (uPAR) Biomarker Activity (AID 2283039); details: primary human bronchial epithelial cells; actives raise or lower the signal;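 on outcome: uPAR protein level measured by ELISA on the cells; cells exposed to compound for one day before measurement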
In short: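 Steps: dose human primary bronchial epithelial cells, incubate 24 h, measure uPAR by ELISA, then fit gain- or loss-of-signal response bidirectionally relative to DMSO.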

[8] = read-out: Interleukin-6 (IL6), IL6 (gene 3569); experiment: BSK_CASM3C_IL6: BioMAP Diversity Plus: CASM3C Assay for Interleukin-6 (IL6) Biomarker Activity for (AID 2283040); details: primary human coronary artery smooth muscle cells; actives raise or lower the signal
[9] = read-out: Tissue plasminogen activator (tPA), PLAT (gene 5327); experiment: BSK_BE3C_tPA: BioMAP Diversity Plus: BE3C Assay for Tissue plasminogen activator (tPA) Biomarker Activity (AID 2283041); details: primary human bronchial epithelial cells; actives raise or lower the signal;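 on outcome: tPA level quantified by ELISA one day after compound addition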
In short: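 Gain- or loss-of-signal in tPA, measured by ELISA, derived by bidirectional fitting against DMSO. Cells: human primary bronchial epithelial; read at 24 h after chemical dosing.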

[10] = read-out: Interleukin-8 (IL8), CXCL8 (gene 3576); experiment: BSK_CASM3C_IL8: BioMAP Diversity Plus: CASM3C Assay for Interleukin-8 (IL8) Biomarker Activity (AID 2283042); details: primary human coronary artery smooth muscle cells; actives raise or lower the signal;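 further: IL-8 protein level quantified by ELISA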
[11] = read-out: Human Leukocyte Antigen - DR isotype (HLADR), HLA-DRA (gene 3122); experiment: BSK_CASM3C_HLADR: BioMAP Diversity Plus: CASM3C Assay for Human Leukocyte Antigen - DR isotype (HLADR) Biomarker Activity (AID 2283043); details: primary human coronary artery smooth muscle cells; actives raise or lower the signal;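 further: cell-surface HLA-DR protein level quantified by ELISA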
[12] = read-out: Macrophage colony-stimulating factor (MCSF), CSF1 (gene 1435); experiment: BSK_CASM3C_MCSF: BioMAP Diversity Plus: CASM3C Assay for Macrophage colony-stimulating factor (MCSF) Biomarker Activity (AID 2283044); details: primary human coronary artery smooth muscle cells; actives raise or lower the signal;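 further: M-CSF protein amount quantified by ELISA after 24 h exposure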
[13] = read-out: Low-density lipoprotein receptor (LDLR), LDLR (gene 3949); experiment: BSK_CASM3C_LDLR: BioMAP Diversity Plus: CASM3C Assay for Low-density lipoprotein receptor (LDLR) Biomarker Activity (AID 2283045); details: primary human coronary artery smooth muscle cells; actives raise or lower the signal;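 further: LDLR protein level on the cell surface quantified by ELISA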
[14] = read-out: Monocyte Chemoattractant Protein-1 (MCP1), CCL2 (gene 6347); experiment: BSK_CASM3C_MCP1: BioMAP Diversity Plus: CASM3C Assay for Monocyte Chemoattractant Protein-1 (MCP1) Biomarker Activity (AID 2283046); details: primary human coronary artery smooth muscle cells; actives raise or lower the signal;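 further: MCP-1 level quantified by ELISA 24 h after dosing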
[15] = BSK_CASM3C_Proliferation: Cell Proliferation Assessment in the BioMAP Diversity Plus: CASM3C Assay (AID 2283047); details: primary human coronary artery smooth muscle cells;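 further: sulforhodamine B total protein stain as relative cell number at 560 nm; sub-confluent cells exposed 48 h before staining; fitted both ways against DMSO so gain or loss of cell number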
[16] = read-out: Monokine induced gamma interferon (MIG), CXCL9 (gene 4283); experiment: BSK_CASM3C_MIG: BioMAP Diversity Plus: CASM3C Assay for Monokine induced gamma interferon (MIG) Biomarker Activity (AID 2283048); details: primary human coronary artery smooth muscle cells; actives raise or lower the signal;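 further: MIG protein level measured by ELISA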
[17] = read-out: serum amyloid A (SAA), SAA1 (gene 6288); experiment: BSK_CASM3C_SAA: BioMAP Diversity Plus: CASM3C Assay for serum amyloid A (SAA) Biomarker Activity (AID 2283049); details: primary human coronary artery smooth muscle cells; actives raise or lower the signal;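 further: SAA protein level quantified by ELISA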
[18] = BSK_CASM3C_SRB: Viability Assessment in the BioMAP Diversity Plus: CASM3C Assay (AID 2283050); details: primary human coronary artery smooth muscle cells;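 further: total protein by SRB staining as cytotoxicity measure in parallel cultures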
[19] = read-out: Transforming growth factor beta 1 (TGFb1), TGFB1 (gene 7040); experiment: BSK_BE3C_TGFb1: BioMAP Diversity Plus: BE3C Assay for Transforming growth factor beta 1 (TGFb1) Biomarker Activity (AID 2283036;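 on outcome: TGF-b1 protein level measured by ELISA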); details: primary human bronchial epithelial cells; actives raise or lower the signal
In short: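 Bronchial epithelial primary cells are treated with test chemical, then TGF-b1 is quantified by ELISA after 24 hours. Values derive from bidirectional fitting against DMSO, with cytotoxicity checked by SRB staining in parallel cultures.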

CC(CN=Cc1ccccc1O)N=Cc1ccccc1O (stereo unspecified)
outcome [1]: inactive
outcome [2]: inactive
outcome [3]: inactive
outcome [4]: inactive
outcome [5]: inactive
outcome [6]: inactive
outcome [7]: inactive
AC50 [8]: 8.95 µM (active)
outcome [8]: inactive
AC50 [9]: 8.3 µM (active)
outcome [9]: inactive
outcome [10]: inactive
outcome [11]: inactive
outcome [12]: inactive
AC50 [13]: 20 µM (active)
outcome [13]: inactive
outcome [14]: inactive
AC50 [15]: 1.64 µM (active)
outcome [15]: inactive
outcome [16]: inactive
outcome [17]: inactive
outcome [18]: inactive

CC(=O)C1(C)CC2=C(CCCC2(C)C)CC1C (stereo unspecified)
AC50 [1]: 5.33 µM (active)
AC50 [2]: 9.63 µM (active)
AC50 [3]: 25.6 µM (active)
AC50 [4]: 34.9 µM (active)
AC50 [19]: 12.8 µM (active)
AC50 [5]: 20 µM (active)
AC50 [6]: 20 µM (active)
AC50 [7]: 20 µM (active)
AC50 [8]: 14 µM (active)
AC50 [9]: 12.7 µM (active)
outcome [10]: inactive
AC50 [12]: 10.3 µM (active)
outcome [13]: inactive
AC50 [14]: 20 µM (active)
AC50 [15]: 13.2 µM (active)
AC50 [16]: 27.6 µM (active)
AC50 [17]: 11.9 µM (active)
AC50 [18]: 12.4 µM (active)

CS(=O)(=O)OCCCCOS(C)(=O)=O
outcome [1]: inactive
outcome [2]: inactive
outcome [3]: inactive
outcome [4]: inactive
outcome [19]: inactive
outcome [5]: inactive
outcome [6]: inactive
outcome [7]: inactive
outcome [8]: inactive
outcome [9]: inactive
outcome [10]: inactive
outcome [11]: inactive
outcome [12]: inactive
outcome [13]: inactive
outcome [14]: inactive
outcome [15]: inactive
outcome [16]: inactive
outcome [17]: inactive
outcome [18]: inactive

COc1ccc(OC)c(N=Nc2c(O)ccc3ccccc23)c1
outcome [1]: inactive
AC50 [2]: 20 µM (active)
AC50 [3]: 6.72 µM (active)
outcome [4]: inactive
outcome [19]: inactive
outcome [5]: inactive
outcome [6]: inactive
AC50 [7]: 5.41 µM (active)
outcome [8]: inactive
outcome [9]: inactive
outcome [10]: inactive
outcome [11]: inactive
AC50 [12]: 0.0186 µM (active)
AC50 [13]: 0.119 µM (active)
outcome [14]: inactive
AC50 [15]: 33.6 µM (active)
outcome [16]: inactive
outcome [17]: inactive
AC50 [18]: 20 µM (active)

CC(=O)c1c(C)c([N+](=O)[O-])c(C(C)(C)C)c([N+](=O)[O-])c1C
outcome [1]: inactive
outcome [2]: inactive
outcome [3]: inactive
outcome [4]: inactive
outcome [19]: inactive
outcome [5]: inactive
outcome [6]: inactive
outcome [7]: inactive
outcome [8]: inactive
outcome [9]: inactive
outcome [10]: inactive
outcome [11]: inactive
outcome [12]: inactive
outcome [13]: inactive
outcome [14]: inactive
outcome [15]: inactive
outcome [16]: inactive
outcome [17]: inactive
outcome [18]: inactive

C1=CC2C3C=CC(C3)C2C1 (stereo unspecified)
outcome [1]: inactive
outcome [2]: inactive
outcome [3]: inactive
outcome [4]: inactive
outcome [19]: inactive
outcome [5]: inactive
outcome [6]: inactive
outcome [7]: inactive
outcome [8]: inactive
outcome [9]: inactive
outcome [10]: inactive
outcome [11]: inactive
outcome [12]: inactive
outcome [13]: inactive
outcome [14]: inactive
outcome [15]: inactive
outcome [16]: inactive
outcome [17]: inactive
outcome [18]: inactive
